Each structure is given as a SMILES string. Compounds without any hit were thinned out: in the full panel of roughly 83,000, 20% have a hit.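 For each line, cells grew in 96-well plates with the test compound present at a single concentration for 48 hours.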 Unmarked numbers belong to inactive results. Calls of active or inactive are those of the source. How the source made its calls: active means growth percent below 10; inactive means the rest.

This assay relates to HL-60(TB) leukemia. The assay can be described thus: NCI-60 one-dose screen, 48 h (100 = growth as untreated, 0 = no growth, -100 = all killed). The following applies: 10 µM unless noted.
For `O=C(NCO)c1ccccc1`, the growth was 94.4%.

As for `Cn1cc(-c2nc(-c3cn(C)c4ncccc34)cs2)c2cc(F)ccc21`, the growth was 30.7%.

Take `CCNc1nc(N2CC(=O)Nc3cc(OC)ccc32)c2ccccc2n1`: the growth is -4.51% (active).

As for `CN(Cc1ccccc1)c1ccc(SC#N)cc1`, the growth was 17.5%.

With `Cc1c(C(N)=O)sc2nc(SCC(=O)Nc3ccc(Cl)cc3)n(-c3ccccc3)c(=O)c12`, the growth is 171%.
